Screens (PubChem)
In the library only some 5.2% were active in any assay of this set; here they are far more common.
Tau fibril FP: blocks human tau fibril formation measured by polarization. Potency, µM (highest dose often 57.7 µM), without a hit: at the top dose activity, negative = inhibition, most hits filed as inhibitors. K18 P301L tau heparin fibrillization, Alexa594 FP, 6 h. P10636. 280,000 compounds, 0.39% hits; also: potency is read from the fitted curve at half-maximal effect; nearly all actives have a fitted effect of over 55% in size
Target sequence (P10636 561-689 P618L limits assumed): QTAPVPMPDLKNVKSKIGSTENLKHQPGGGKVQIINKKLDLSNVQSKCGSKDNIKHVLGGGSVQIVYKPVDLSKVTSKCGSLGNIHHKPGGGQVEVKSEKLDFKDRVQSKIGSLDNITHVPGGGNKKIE
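FP of Alexa 594-tau after heparin (20 uM) induction. Substrate: human K18 P301L, 15 uM unlabeled, 0.24 uM labeled. Buffer 100 mM sodium acetate pH 7. 6 hr, 37 C.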
Tau fibril ThT: blocks human tau fibril formation measured by thioflavin T; Potency, µM (highest dose often 57.4 µM), inactives show top-dose activity, negative = inhibition, most hits filed as inhibitors; recombinant tau K18 P301L, heparin-induced fibrillization, ThT fluorescence; 270,000 compounds, 2.1% hits; AID 1460; P10636; also: potency is read from the fitted curve at half-maximal effect; nearly all actives have a fitted effect of over 55% in size
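Aggregation was driven by heparin (20 uM final) acting on recombinant tau […] bearing P301L in 100 mM sodium acetate pH 7; fibrils were detected with Thioflavin T.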
FBPA coupling cs: counter-screen for Giardia aldolase inhibitors: coupling enzyme system; coupling enzyme system counterscreen, AmpLite Red fluorescence; activity change, negative = inhibition, % at 58.2 µM, hits read low; 290,000 compounds, 0.67% hits; AID 2472; in the data active = activity change below about -30%
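Counterscreen of the coupled detection system alone, without aldolase: glyceraldehyde-3-phosphate coupling enzymes plus AmpLite Red readout. Compounds at 57.5 uM final, 10 min RT preincubation, 20 min RT reaction, fluorescence 525/598 nm.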
Tau fluor counter: counter-screen for tau fibril formation inhibitors; 280,000 compounds, 0.93% hits; AID 1463; Potency, µM (highest dose often 57.7 µM), for the others: at the highest dose activity change, negative = decrease; tau K18 P301L (four-repeat tau fragment) Alexa594 fluorescence, heparin fibrillization; also: potency is read from the fitted curve at half-maximal effect; nearly all actives have a fitted effect of over 55% in size
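Human K18 P301L tau (15 uM unlabeled plus 0.24 uM Alexa 594-labeled, final) in 100 mM sodium acetate pH 7 was mixed with compound and 20 uM heparin and incubated 6 hr at 37 C.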
Sfp inh: Sfp phosphopantetheinyl transferase inhibition | AID 1490 | Biochemical Sfp PPTase activity, qHTS | Potency, µM, without a hit: largest response in the series, negative = inhibition, hits mostly inhibitors | 310,000 compounds, 3.5% hits;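 also: the enzyme is Sfp with the accession as filed and its product quenches rhodamine fluorescence; potency is read from the fitted curve at half-maximal effect; 0% = enzyme reaction without inhibitor and -100% = no enzyme wells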
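With Hepes-Na pH 7.6 buffer containing 10 mM MgCl2, Sfp (15 nM) modified BHQ-2-YbbR (12.5 uM) using rhodamine-CoA (5 uM). Two reads 30 minutes apart at 525/598 nm yielded each well's rate.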
Active calls of the source: *; ? = inconclusive; · = not tested or not shown; [ ] = remark or other dose. Unless noted, calls follow the shape of the dose curve; as a rule, active = well fitted curve in the direction sought with a large enough effect; inconclusive = small, poorly fitted or top-dose-only effect, or another doubt; inactive = no such curve, though single readings can be large; an effect the other way counts as inactive or inconclusive. Unless noted, % is scaled to controls: 0 for no effect and ±100 for the full control effect.

SMILES | Tau fibril FP | Tau fibril ThT | FBPA coupling cs | Tau fluor counter | Sfp inh
Cc1ccc(S(=O)(=O)N2CCCC2C(=O)OCc2ccco2)cc1 (stereo not drawn) | ? | 28µM* | -1 | -14% | ?
O=C1/C(=C/c2ccccc2)Nc2ccccc21 | 9% | 13µM* | -2 | -27% | -17%
CCOC(=O)c1c(C)[nH]c(CCC(=O)Nc2ccccc2C(=O)OC)c1C | 5% | ? | · | -26% | ·
COc1ccc(-c2csc(Nc3cc(C)ccn3)n2)cc1OC | · | · | -3 | · | -28%
CNC(=O)c1nnsc1S(=O)(=O)c1ccc(Cl)cc1 | -7% | -9% | 1 | 0% | 7.1µM*
COc1cc(CNc2ccc3[nH]c(=O)[nH]c3c2)cc(Cl)c1OCC(=O)NC(C)(C)C | ? | 11µM* | -44* | ? | 11µM*
CCC(CC)C(=O)Nc1nnc(S(=O)(=O)N2CCc3ccccc32)s1 | 2% | ? | -6 | -26% | 10%
O=C(NCCCN1CCN(c2ccccc2)CC1)c1nnc(Cc2c(F)cccc2Cl)o1 | 7% | -15% | · | -16% | ·
CCOc1ccc(C(=O)NCCc2sc3nc(-c4ccc(Cl)cc4)nn3c2C)cc1OCC | -3% | -12% | · | -18% | ·
CCOC(=O)c1ccc(NC(=O)Nc2ccc3c(c2)OCCO3)cc1 | ? | ? | -1 | 13µM*[quencher] | 0%
Cc1cc(=O)oc2cc(Oc3ncccc3[N+](=O)[O-])ccc12 | 4% | -12% | -5 | -15% | -5%
O=C(Cc1ccccc1)NC1CCN(Cc2ccccc2)CC1 | 3% | 1% | 1 | 4% | 19%
CCCN1C2=C(C(=O)CC(C)(C)C2)C(c2ccc(F)cc2)C2=C1c1ccccc1C2=O (stereo not drawn) | 5% | ? | 3 | ? | 6%
COC(=O)c1c(SCC(=O)Nc2cccc(Cl)c2C)[nH]c2ccccc2c1=O | ? | 16µM* | · | -27% | ·
COc1cc(CN(C(=O)Nc2cccc(Cl)c2)c2ccccn2)cc(OC)c1OC | -9% | 9% | · | -19% | ·
COc1ccc(CCNC(=O)c2sc(=S)n(C)c2N)cc1 | -7% | -5% | 0 | -3% | ?
c1csc(CNc2ccc3c(c2)OCCO3)c1 | 0% | ? | -31* | -15% | -6%
CCOC(=O)NC(Nc1sc2c(c1C(N)=O)CCCC2)(C(=O)OCC)C(F)(F)F (stereo not drawn) | -12% | ? | -12 | -15% | 35µM*
CCCCN(C)CC(O)Cn1cc(/C=C/C(=O)c2ccc(Br)cc2)c2ccccc21 (stereo not drawn) | 10% | 20µM* | · | ? | ·
C=CCOc1cccc(/C=C2\C(=O)N(Cc3ccc(C)cc3)C(C)=C2C(=O)OC)c1 | -13% | ? | -7 | -17% | 11%
O=C(Nc1cccc(Cl)c1Cl)c1cc(S(=O)(=O)NCc2ccc3c(c2)OCO3)ccc1F | -12% | 7% | · | -12% | ·
CCOC(=O)N1CCc2c(sc3c2c(=O)n(-c2ccc(CC)cc2)c(=O)n3CC(=O)Nc2ccc(C)cc2)C1 | -10% | 2% | · | -16% | ·
COc1ccc(CCn2c3c(c(=O)[nH]c2=O)C(NC(=O)c2ccccc2OC)(C(F)(F)F)C(=O)N3)cc1OC (stereo not drawn) | -7% | -3% | · | -13% | ·
Cc1ccc(CS(=O)(=O)Cc2ccc(C(=O)NCc3ccccn3)o2)cc1 | ? | -6% | -1 | -5% | 50µM*
O=C(NNc1nc2cc3c(cc2s1)OCCO3)c1ccc(F)cc1 | -2% | ? | 4 | -7% | 56µM*
SMILES | Tau fibril FP | Tau fibril ThT | FBPA coupling cs | Tau fluor counter | Sfp inh
COc1ccc(Nc2ncc3c(n2)CCN(Cc2cc(Br)cs2)C3)c(OC)c1 | 10% | -11% | · | ? | ·
O=C(CSc1nnc(NC(=O)C2CCC2)s1)Nc1ccc(N2CCOCC2)cc1 | 6% | 6.3µM* | -6 | -29% | -5%
CNC(=O)c1sc(=S)n(-c2ccc(OC)cc2)c1N | 0% | -4% | 0 | -7% | 26%
COc1ccccc1N1CC(C(=O)Nc2nnc(SCC(=O)N3CCOCC3)s2)CC1=O (stereo not drawn) | · | · | · | · | 9%
Cc1cccc(N2CCN(C(=O)Nc3ccc(F)cc3)CC2C)c1 (stereo not drawn) | 5% | -1% | · | -7% | ·
COc1ccc2c(c1)c1c(c(=O)n(CCc3ccccc3)c(=O)n1Cc1cccc(F)c1)n2C | -5% | 10% | · | 0% | ·
CCCCCCCCCCOc1cc(OCCCCCCCCCC)cc(N(CC(=O)O)CC(=O)O)c1 | · | · | 6 | · | -7%
O=c1cnc2cnc(Oc3ccccc3)nc2n1CCc1ccccc1 | · | · | 6 | · | 6%
CN(C)c1ccc(N=C/C=C2\N(C)c3ccccc3C2(C)C)cc1 | -7% | 5µM* | -3 | ? | ?
